Screens as filed in PubChem.
Only some compounds are listed: those with a hit (about 15% of all), similar ones and a draw of the others.
Pf growth 48h: Primary qHTS for delayed death inhibitors of the malarial parasite plastid, 48 hour incubation. P. falciparum luciferase growth in erythrocytes, 48 h. Potency, µM (highest dose often 28.7 µM), for inactives: at the top dose activity change, negative = inhibition, usual class: inhibitors. hit rate 5.9% among 310,000. AID 504832, 2011; further: potency means the concentration at half of the fitted maximal effect; on the % scale 0 is the no-effect control and ±100 the full control effect
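Luciferase-expressing parasites in RBCs, 2% Hct / 0.1% parasitemia final; RPMI 1640 + 0.5% Albumax; 37 C, 5% CO2, one generation; luminescence read-out, lower signal = inhibition.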
SARS PLP yeast: qHTS of Yeast-based Assay for SARS-CoV PLP. S. cerevisiae expressing SARS-CoV PLpro, growth rescue. Potency, µM (series often up to 32.9 µM), inactives show at the highest dose activity, positive = growth rescue, most hits filed as activators. hit rate 0.19% among 330,000; calls by dose curve; further: potency means the concentration at half of the fitted maximal effect; 0% is about no effect; nearly all actives have a fitted effect of over 55% in size
Sm TGR block: qHTS Assay for the Inhibitors of Schistosoma Mansoni Peroxiredoxins. hit rate 3% among 360,000. AID 485364, 2010. Potency, µM (highest dose often 114 µM), for the others: at the highest dose activity change, negative = inhibition, usual class: inhibitors. purified TGR, DTNB reduction, TNB absorbance 405 nm. Schistosoma mansoni thioredoxin glutathione reductase (TGR), Q962Y6; further: potency means the concentration at half of the fitted maximal effect; on the % scale 0 is the no-effect control and ±100 the full control effect; nearly all actives have a fitted effect of over 60% in size
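TGR 20 nM + NADPH 100 uM (dispensed conc.), cpd preinc 15 min RT; start with NADPH (500 uM addition) then DTNB (15 mM addition). Kinetic TNB absorbance, 405 nm filter. Four-parameter Hill fit across titration.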
HCMV inh: qHTS Assay for inhibitors of the human cytomegalovirus (HCMV); HFF cells, HCMV-luciferase reporter, 72 h; active compounds read low; activity change, negative = inhibition, % at 57.5 µM; hit rate 4.5% among 410,000; AID 1259415, 2018; in the data active means activity change below about -60%; inconclusive means no clear call, values can overlap the other calls; inactive means above about -39%; further: on the % scale 0 is the no-effect control and ±100 the full control effect
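Compounds were evaluated in HFFs infected with an HCMV luciferase reporter virus (MOI 1 PFU/cell). Luciferase in lysates collected 72 h post infection served as the replication measure.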
Pf growth 96h: Primary qHTS for delayed death inhibitors of the malarial parasite plastid, 96 hour incubation; P. falciparum luciferase reporter growth, 96 h; Potency, µM (top dose mostly 28.7 µM), for inactives: top-dose activity change, negative = inhibition, usual class: inhibitors; hit rate 6.9% among 320,000; AID 504834, 2011; further: potency means the concentration at half of the fitted maximal effect; on the % scale 0 is the no-effect control and ±100 the full control effect
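Infected RBCs, 2% Hct / 0.05% parasitemia final; luciferase-reporter P. falciparum; cpd 96 h, 37 C, 5% CO2; luciferase detection reagent; luminescence.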
HCV inh: qHTS Assay for Inhibitors of Hepatitis C Virus (HCV). Huh7.5.1 HCVcc-Cre infection, luciferase reporter, 44 h. Potency, µM (series often up to 41.8 µM), for the others: at the highest dose activity change, negative = inhibition, actives largely listed as inhibitors. hit rate 3.4% among 340,000. AID 651820, 2012; further: potency means the concentration at half of the fitted maximal effect; on the % scale 0 is the no-effect control and ±100 the full control effect
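Luciferase read-out (15 sec integration) after a 15 min room-temperature substrate step quantifies HCVcc-Cre infection. Cells, 1,000 per well, had compound added 4 h post-plating, then virus at ~0.5 moi, and were cultured 44 h.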
Active calls of the source: *; u = inconclusive; x = no result given; ! = not confirmed by another sample; [ ] = another dose, or the depositor's remark. Unless noted, the call rests on the fitted dose curve; in most records, active means well fitted curve in the direction sought with a large enough effect; inconclusive means small, poorly fitted or top-dose-only effect, or another doubt; inactive means no such curve, though single readings can be large; an effect the other way counts as inactive or inconclusive.

SMILES	Pf growth 48h	SARS PLP yeast	Sm TGR block	HCMV inh	Pf growth 96h	HCV inh
Cn1c(=O)c(C#N)c(-c2ccc(F)cc2)c2cc(C(=O)c3cc(Cl)cc(Cl)c3O)cnc21	u	-18.5%	-2.6%	-61.3*	u	11.2µM*
CCOc1ccc(NC(=O)CN(C)C(=O)c2cc(-c3ccc(OC)cc3)nc3ccccc23)cc1OCC	9.28µM*	-0.9%	0.3%	-17.8	7.38µM*	u
Oc1c(Cl)cc(Cl)c2cccnc12	8.49µM*	-21.9%	15.8µM*	-98.5*	4.26µM*!	-21.2%
CCCCNC(=O)CS(=O)Cc1nc(-c2cccc(Cl)c2)oc1C (configuration not stated)	x	2.7%	31.6µM*	-5.2	4.7%	-6.9%
COCCn1nnnc1C(c1cc2cc(OC)c(OC)cc2[nH]c1=O)N1CCN(c2ccc(O)cc2)CC1 (configuration not stated)	52.4%	0.9%	11.4%	13.1	u	-1.9%
COc1cccc(NC(=O)c2cc(Cl)nnc2Cl)c1	3.7µM*	-0.9%	-10.7%	23.6	u	u
O=C1CSC(c2nn(-c3ccccc3)cc2-c2cc3ccccc3oc2=O)N1Cc1ccco1 (configuration not stated)	u	7.6%	u	119.3	u	u
Cc1cc2oc(=O)cc(Cn3nnc(-c4ccc(Cl)cc4)n3)c2cc1C(C)C	11.7µM*	-2.5%	0.1%	x	u	1.6%
NC(=S)NN=C1CCC(C2CCCCC2)CC1 (configuration not stated)	x	x	x	-79.5*	x	u
Cc1ccc(-n2nc3ccc(N)cc3n2)c(C)c1	97.5%	1.1%	7.0%	7.1	1.65µM*	-3.6%
CC(=O)c1ccc(NC(=O)COC(=O)/C=C/c2cccs2)cc1	x	-34.3%	x	-35.9	x	-22.3%
COc1ccc(S[C@]2(C(=O)N3CCCC3)CC(=O)N(c3ccc(Cl)cc3)[C@@H]2c2ccc(OC)cc2)cc1	x	x	x	-20.1	x	x
C[C@@H]1CN(S(=O)C(C)(C)C)[C@H](CCO)/C1=C\CCO (some centres not stated)	x	x	x	16.0	x	5.2%[8.37 µM]
Cc1cccc(-c2nc(CS(=O)CC(=O)NC3CCCC(C)C3C)c(C)o2)c1 (configuration not stated)	40.5%	-2.2%	5.01µM*	-12.8	51.3%	-17.3%
COc1ccc(OC)c(C2CC(=O)c3c([nH]c(C(=O)OCc4ccc(C)cc4)c3C)C2)c1 (configuration not stated)	x	x	-0.5%	-28.0	x	x
CCOc1ccc2c(c1)n([O-])c1c([n+]2=O)CCCC1	27.5%	5.6%	5.62µM*	3.1	0.4%[5.75 µM]	8.3%
COCCn1c(SCC(=O)Nc2ccccc2OC)nc2ccccc2c1=O	-15.6%	-3.8%	5.1%	20.4	-28.3%	u
CCN(C(=O)COC(=O)c1ccc(-n2c(C)ccc2C)cc1)c1c(N)n(Cc2ccccc2)c(=O)[nH]c1=O	x	x	x	0.2	x	9.5%
COCCOC(=O)C1=C(C)NC(C)=C(C(=O)OC(C)C)C1c1cccc([N+](=O)[O-])c1 (configuration not stated)	9.28µM*	5.2%	-3.5%	u	6.57µM*!	u
CCOC(=O)C1=CN(Cc2ccco2)S(=O)(=O)N(C)C1CC (configuration not stated)	x	6.9%	x	-19.4	x	-0.5%[8.37 µM]
CCN(C(=O)Cn1ncc2c(=O)oc3ccc(C)cc3c21)c1cc(OC)ccc1OC	x	x	0.2%	-4.7	x	x
O=S(=O)(Nc1cc(Sc2ncn[nH]2)c(O)c2ccccc12)c1ccccc1	u	-19.8%	0.891µM*	-98.8*	0.9%	u
COc1ccc(CN2C(=O)C(Cc3ccccc3)Nc3ncnc(N4CCN(c5ccccc5)CC4)c32)cc1 (configuration not stated)	2.62µM*	-1.0%	u	u	6.57µM*	3.16µM*
O=C(Nc1ccccc1)c1cc(C2COCCN2C(=O)C2CC2)on1 (configuration not stated)	x	x	x	9.7	x	x
CCn1nc(C(=O)NCC(c2cccs2)N2CCOCC2)c2ccccc2c1=O (configuration not stated)	u	7.8%	0.2%	-27.9	-18.4%	20.2%
SMILES	Pf growth 48h	SARS PLP yeast	Sm TGR block	HCMV inh	Pf growth 96h	HCV inh
O=C1Nc2ccc(F)cc2C12SCCS2	-27.8%	3.1%	u	-106.7*	16.5%	-11.7%
Cc1ccc(N2CCN(S(=O)(=O)N3CCCCC3)CC2)cc1C	20.6%	-0.3%	0.0%	-69.3*	23.5%	2.1%
CCOC(=O)N1CCC(NC(=O)c2cc3sccc3n2CC)CC1	15.3%	-1.8%	-3.3%	-8.0	5.22µM*	20.8%
CCc1c(C)[nH]c2ccccc2c1=O	1.65µM*	u	-1.4%	-1.2	101.7%	-22.7%
NC(=O)c1ccsc1NC(=O)CCc1ccccc1	84.4%	2.3%	-16.9%	5.4	-11.0%	-5.1%
O=[N+]([O-])c1ccc(O)c(-c2cc(C(F)(F)F)nc(-c3ccccc3)n2)c1	0.37µM*	-5.3%	-5.0%	-100.6*	21.6%	1.41µM*
COCCCn1c(SCC(=O)N2CCOCC2)nc2ccccc2c1=O	11.5%	-12.8%	-9.0%	-10.6	u	-8.6%
C/C(=N/NC(=O)CNC(=O)C1COc2ccccc2O1)c1ccc2c(c1)OCCO2 (configuration not stated)	24.9%	-5.3%	36.2%	-73.2*	u	-29.5%
CN1CCN(c2ccc3sc(-n4ccc5ccccc54)nc3c2)CC1	x	x	x	-103.7*	x	x
Cn1c2c(c(=O)n(C)c1=O)CS(=O)c1ccccc1N2 (configuration not stated)	x	x	x	1.8	x	x
O=c1ccc2ccc(Oc3ccc([N+](=O)[O-])cc3Cl)cc2o1	30.6%	9.8%	0.4%	-11.1	16.2%	11.2µM*
O=[N+]([O-])c1ccc2nc(-c3ccccc3)cc(-c3ccccc3)c2c1	37.8%	14.8%	4.8%	36.0	55.0%	0.3%
CCN(CC(=O)Nc1ccccc1OC)C(=O)COc1ccc2ccccc2c1	21.8%	4.8%	-2.0%	-13.3	23.4%	21.2%
CC(C)CC1Nc2ncnc(N3CCN(c4ccccc4)CC3)c2N(Cc2ccc(Br)cc2)C1=O (configuration not stated)	2.94µM*	1.3%	-14.8%	16.3	5.86µM*	u
O=C(CNc1ccccc1F)Nc1cc(S(=O)(=O)N2CCCCC2)ccc1Cl	u	1.4%	-3.3%	-26.4	u	u
COc1cc(O)c(CCC(=O)c2ccc(OC)c(OC)c2)c(OC)c1	-1.5%	-5.2%	-6.4%	3.2	u	u
COc1ccc(C2CC(c3ccc(Cl)cc3)Nc3nc(NC(=O)c4ccco4)nn32)cc1 (configuration not stated)	9.28µM*	-13.2%	-10.4%	31.1	13.1%	-21.4%
